Source: PubChem BioAssay (NCI)
The panel holds about 79,000 compounds, 15% with a hit somewhere; the sample as a whole holds those more often. Active and inactive are the calls of the source. No stated cut-off is given here; in the data, active means growth inhibition above about 70%; inactive means the rest.

Legend:
[1] = NCI Yeast Anticancer Drug Screen. Data for the rad52 strain (AID 147);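 further: 0% = growth of vehicle-treated control cultures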; conditions: S. cerevisiae rad52 mutant growth inhibition, hits give high values
Procedure, shortened: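 Measured: yeast growth inhibition. System: strain with a defined DNA damage repair alteration. Reference: vehicle-treated control cultures.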

[2] = NCI Yeast Anticancer Drug Screen. Data for the wt1 strain (AID 149);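 further: 0% = growth of vehicle-treated wt1 cultures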; conditions: S. cerevisiae wt1 strain (SPY 50644) growth inhibition, hits give high values
Procedure, shortened: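 The wt1 strain was treated with compounds, and growth was compared with vehicle-treated cultures to give inhibition.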

[3] = NCI Yeast Anticancer Drug Screen. Data for the rad50EPP+ strain (AID 151);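 further: 0% = growth of vehicle-treated control cultures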; conditions: S. cerevisiae rad50 mutant strain, hits give high values
Procedure, shortened: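 One strain with a rad50 alteration (rad50EPP+) was compound-treated, its growth then compared to that of vehicle controls.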

[4] = NCI Yeast Anticancer Drug Screen. Data for the mgt1 strain (AID 153); conditions: S. cerevisiae mgt1 mutant growth inhibition, hits give high values
Procedure, shortened: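 After exposure of the mgt1 yeast mutant to compound, growth was measured and reported as inhibition compared with vehicle controls.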

[5] = NCI Yeast Anticancer Drug Screen. Data for the rad50 strain (AID 155);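 further: 0% = growth of vehicle-only cultures of the same strain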; conditions: S. cerevisiae rad50 strain growth inhibition, hits give high values
Procedure, shortened: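 Cells are treated with compound, grown, and their growth is then scored against vehicle-only cultures of the same repair-deficient yeast strain.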

[6] = NCI Yeast Anticancer Drug Screen. Data for the mec2-1 strain (AID 157); conditions: S. cerevisiae mec2-1 strain, hits give high values
Procedure, shortened: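 Test agents were screened against the mec2-1 yeast strain, with defined DNA repair or cell cycle alteration. Growth was scored as inhibition against vehicle-only controls.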

[7] = NCI Yeast Anticancer Drug Screen. Data for the rad14 strain (AID 159);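 further: 0% = growth of vehicle-treated control cultures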; conditions: S. cerevisiae rad14 strain growth inhibition, hits give high values
Procedure, shortened: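 Readout: yeast growth inhibition, referenced to vehicle-only cultures. Strain bears a defined alteration in DNA damage repair.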

[8] = NCI Yeast Anticancer Drug Screen. Data for the sgs1 mgt1 strain (AID 161);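 further: 0% = growth of cultures given vehicle only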; conditions: S. cerevisiae sgs1 mgt1 strain, hits give high values
Procedure, shortened: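 Genetically altered yeast, compound exposure, growth inhibition relative to vehicle.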

[9] = NCI Yeast Anticancer Drug Screen. Data for the CLN2oe strain (AID 163);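 further: 0% = growth of vehicle-only control cultures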; conditions: S. cerevisiae CLN2oe strain, hits give high values
Procedure, shortened: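 Here, growth inhibition in a cell-cycle-altered yeast strain after compound exposure was quantified against vehicle control growth.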

[10] = NCI Yeast Anticancer Drug Screen. Data for the cln2 rad14 strain (AID 165);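 further: 0% = growth equal to vehicle treated cultures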; conditions: S. cerevisiae cln2 rad14 strain, hits give high values
Procedure, shortened: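 Growth of compound-exposed yeast (cln2 rad14 genotype) measured and expressed as inhibition relative to vehicle.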

[11] = NCI Yeast Anticancer Drug Screen. Data for the bub3 strain (AID 167); conditions: S. cerevisiae bub3 mutant strain, hits give high values
Procedure, shortened: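 Part of a panel of yeast mutants defective in DNA damage repair or cell cycle regulation. Each strain is grown with compound, and inhibition is calculated relative to solvent-treated cultures.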

[12] = NCI Yeast Anticancer Drug Screen. Data for the wt2 strain (AID 169);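 further: 0% = growth of vehicle-treated yeast cultures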; conditions: S. cerevisiae wt2 strain growth inhibition, hits give high values
Procedure, shortened: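 Genetically defined yeast strains from a DNA-repair/cell-cycle panel were used. Compound-exposed yeast growth was measured, and the inhibition was calculated relative to vehicle treatment.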

[13] = NCI Yeast Anticancer Drug Screen. Data for the mlh1 strain (AID 171);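 further: 0% = growth of vehicle-treated control cultures of the same strain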; conditions: S. cerevisiae mlh1 strain growth inhibition, hits give high values
Procedure, shortened: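 Here the genetically defined yeast mutant is grown with each compound, and the extent to which its growth falls below that of vehicle-exposed cells is reported.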

[14] = NCI Yeast Anticancer Drug Screen. Data for the sgs1 strain (AID 173);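 further: 0% = growth of vehicle-only control cultures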; conditions: S. cerevisiae sgs1 mutant, hits give high values
Procedure, shortened: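 Relative growth inhibition, referenced to vehicle, was determined in a yeast strain with a defined alteration affecting DNA damage repair or cell cycle control after compound exposure.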

[15] = NCI Yeast Anticancer Drug Screen. Data for the mlh1 rad18 strain (AID 175); conditions: S. cerevisiae mlh1 rad18 strain growth inhibition, hits give high values
Procedure, shortened: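 In this whole-cell yeast screen, a strain with altered DNA damage repair is challenged with compound, and its growth is measured against matched vehicle-treated controls.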

[16] = NCI Yeast Anticancer Drug Screen. Data for the rad18 strain (AID 177); conditions: S. cerevisiae rad18 mutant growth inhibition, hits give high values
Procedure, shortened: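 Screen uses a yeast strain with a defined lesion in DNA damage repair; compound effect is read as loss of growth compared to untreated vehicle cultures.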

[17] = at 5.0 µM (retest, dose inferred, filed as 0.5)
[18] = at 50.0 µM (retest, dose inferred, filed as 5.0)

Measured: growth inhibition

Cc1cc(Cl)nc2nc(Cl)c(N)cc12
active: [4]; at 100.0 µM 87% | [7]; at 100.0 µM 78% | [8]; at 50.0 µM 73.5% | [12]; at 100.0 µM 94% | [13]; at 100.0 µM 80% | [15]; [18] 84% | [16]; at 100.0 µM 80%
inactive: [1]; at 1.2 µM -8% | [1]; at 3.7 µM -3% | [1]; at 11.0 µM -10% | [1]; at 33.0 µM 16% | [1]; at 100.0 µM 69% | [2]; at 1.2 µM -16% | [2]; at 3.7 µM -7% | [2]; at 11.0 µM -2% | [2]; at 33.0 µM 2% | [2]; at 100.0 µM 27% | [3]; at 1.2 µM -17% | [3]; at 3.7 µM -17% | [3]; at 11.0 µM -13% | [3]; at 33.0 µM 0% | [3]; at 100.0 µM 49% | [4]; at 1.2 µM -14% | [4]; at 3.7 µM -12% | [4]; at 11.0 µM -9% | [4]; at 33.0 µM 20% | [5]; at 1.2 µM -4% | [5]; at 3.7 µM -18% | [5]; [17] 11% | [5]; at 11.0 µM -4% | [5]; at 33.0 µM 8% | [5]; [18] 55% | [5]; at 50.0 µM 38.6% | [5]; at 100.0 µM 51% | [6]; at 1.2 µM -13% | [6]; at 3.7 µM -17% | [6]; [17] 7% | [6]; at 11.0 µM -7% | [6]; at 33.0 µM 32% | [6]; [18] 62% | [6]; at 50.0 µM 62.9% | [6]; at 100.0 µM 44% | [7]; at 1.2 µM 1% | [7]; at 3.7 µM 2% | [7]; at 11.0 µM 1% | [7]; at 33.0 µM 28% | [8]; [17] -11% | [8]; [18] 55% | [9]; at 1.2 µM 4% | [9]; at 3.7 µM 1% | [9]; at 11.0 µM 5% | [9]; at 33.0 µM 6% | [9]; at 100.0 µM 54% | [10]; [17] 29% | [10]; [18] 42% | [10]; at 50.0 µM 22.6% | [11]; at 1.2 µM -20% | [11]; at 3.7 µM -2% | [11]; [17] -24% | [11]; at 11.0 µM -4% | [11]; at 33.0 µM 1% | [11]; [18] 30% | [11]; at 50.0 µM 48.2% | [11]; at 100.0 µM 67% | [12]; at 1.2 µM -22% | [12]; at 3.7 µM -16% | [12]; at 11.0 µM -24% | [12]; at 33.0 µM 21% | [13]; at 1.2 µM -16% | [13]; at 3.7 µM -2% | [13]; at 11.0 µM -2% | [13]; at 33.0 µM 14% | [14]; at 1.2 µM -2% | [14]; at 3.7 µM -6% | [14]; at 11.0 µM -1% | [14]; at 33.0 µM 13% | [14]; at 100.0 µM 63% | [15]; [17] 11% | [16]; at 1.2 µM -29% | [16]; at 3.7 µM -24% | [16]; at 11.0 µM -10% | [16]; at 33.0 µM 35%
